Inconclusive results are not listed. Active and inactive are the calls of the source. Unless noted, calls come from the whole dose curve; as a rule, active = well fitted curve in the direction sought with a large enough effect in the repeat runs; inconclusive = weak or mixed curves; inactive = no such curve, though single readings can be large; an effect the other way counts as inactive or inconclusive.
Columns and labels:
[1] = A CellTox Green Cytotoxicity Assay to monitor cytotoxicity in HepG2 cells - 8 hour (AID 1224890); note: nearly all actives have a fitted effect of over 45% in size
Outline: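 Real-time, homogeneous cytotoxicity readout: dead-cell DNA staining by CellTox Green in HepG2 monolayers, fluorescence measured at timed intervals up to 40 h of continuous compound exposure.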

[2] = qHTS assay to identify small molecule antagonists of the estrogen receptor alpha (ER-alpha) signaling pathway using the BG1 cell line in the presence of 0.1 nM 17-beta-estradiol - cell viability counter screen (AID 1259241); note: nearly all actives have a fitted effect of over 40% in size
Outline: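 Cytotoxicity counter-screen: live-cell protease activity measured by fluorescence (30 min reagent step) in the same wells. Cells were VM7Luc4E2 with endogenous ER-alpha and ERE-driven luciferase, treated 22 hr at 37C alongside 0.1 nM 17beta-estradiol final.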

[3] = qHTS assay to identify small molecule antagonists of the androgen receptor (AR) signaling pathway using the MDA cell line in the presence of 0.5 nM R1881 - cell viability counter screen (AID 1259242); note: nearly all actives have a fitted effect of over 45% in size
Outline: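 Cytotoxicity toward MDA-kb2 cells is measured by CellTiter-Fluor live-cell protease fluorescence after 16 hr compound exposure at 37C in the presence of 0.5 nM R1881 stimulator.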

[4] = molecular target: Androgen receptor (Homo sapiens) (UniProt P10275); experiment: qHTS assay to identify small molecule antagonists of the androgen receptor (AR) signaling pathway using the MDA cell line in the presence of 0.5 nM R1881 (AID 1259243); note: nearly all actives have a fitted effect of over 50% in size
Androgen receptor (Homo sapiens), sequence (P10275 whole entry, looked up): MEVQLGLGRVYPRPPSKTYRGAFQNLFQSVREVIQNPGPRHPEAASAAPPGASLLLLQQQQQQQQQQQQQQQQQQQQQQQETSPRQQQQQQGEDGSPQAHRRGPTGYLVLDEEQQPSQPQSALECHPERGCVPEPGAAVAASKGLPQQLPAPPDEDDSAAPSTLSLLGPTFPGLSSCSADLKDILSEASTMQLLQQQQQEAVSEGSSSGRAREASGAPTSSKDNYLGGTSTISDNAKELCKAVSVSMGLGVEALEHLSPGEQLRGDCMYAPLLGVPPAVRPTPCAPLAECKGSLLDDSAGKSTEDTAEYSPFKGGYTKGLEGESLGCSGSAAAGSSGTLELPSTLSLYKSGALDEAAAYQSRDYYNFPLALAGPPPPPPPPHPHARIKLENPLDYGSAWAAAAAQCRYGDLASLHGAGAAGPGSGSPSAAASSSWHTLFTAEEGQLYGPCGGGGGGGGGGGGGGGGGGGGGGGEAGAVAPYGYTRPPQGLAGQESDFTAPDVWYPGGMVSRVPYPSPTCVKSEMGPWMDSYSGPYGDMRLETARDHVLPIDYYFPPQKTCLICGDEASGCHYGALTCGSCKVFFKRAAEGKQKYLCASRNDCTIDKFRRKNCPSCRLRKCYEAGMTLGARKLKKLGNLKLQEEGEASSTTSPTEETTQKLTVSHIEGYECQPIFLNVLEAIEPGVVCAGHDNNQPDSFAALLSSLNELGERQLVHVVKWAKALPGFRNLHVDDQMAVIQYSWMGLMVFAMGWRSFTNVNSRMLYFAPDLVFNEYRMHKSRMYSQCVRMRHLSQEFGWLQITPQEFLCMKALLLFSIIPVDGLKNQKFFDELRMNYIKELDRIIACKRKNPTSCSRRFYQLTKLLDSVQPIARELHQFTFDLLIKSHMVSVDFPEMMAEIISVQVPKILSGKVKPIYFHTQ
Outline: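 Steps: seed MDA-kb2 cells, incubate 5 hr at 37C; pin-transfer compounds in DMSO; add R1881 to 0.5 nM final; incubate 16 hr; add ONE-Glo, wait 30 min at room temperature; read luminescence.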

[5] = molecular target: Estrogen receptor (Homo sapiens) (UniProt P03372); experiment: qHTS assay to identify small molecule antagonists of the estrogen receptor alpha (ER-alpha) signaling pathway using the BG1 cell line in the presence of 0.1 nM 17-beta-estradiol (AID 1259244); note: nearly all actives have a fitted effect of over 50% in size
Estrogen receptor (Homo sapiens), sequence (P03372 whole entry, looked up): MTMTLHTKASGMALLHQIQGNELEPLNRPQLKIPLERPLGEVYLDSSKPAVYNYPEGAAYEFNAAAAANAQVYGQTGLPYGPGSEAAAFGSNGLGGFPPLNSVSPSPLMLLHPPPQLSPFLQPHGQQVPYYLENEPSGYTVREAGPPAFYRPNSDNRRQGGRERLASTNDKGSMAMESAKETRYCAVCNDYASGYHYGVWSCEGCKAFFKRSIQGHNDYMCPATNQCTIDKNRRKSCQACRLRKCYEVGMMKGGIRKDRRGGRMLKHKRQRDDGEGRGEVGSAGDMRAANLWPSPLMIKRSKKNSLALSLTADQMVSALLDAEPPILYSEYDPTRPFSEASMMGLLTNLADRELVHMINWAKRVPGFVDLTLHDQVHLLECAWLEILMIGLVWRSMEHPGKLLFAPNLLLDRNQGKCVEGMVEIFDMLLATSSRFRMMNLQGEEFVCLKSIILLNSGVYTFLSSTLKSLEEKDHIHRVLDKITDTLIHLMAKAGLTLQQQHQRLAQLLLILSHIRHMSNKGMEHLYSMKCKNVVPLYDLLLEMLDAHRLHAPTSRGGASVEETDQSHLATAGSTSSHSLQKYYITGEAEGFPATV
Outline: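 After 5 days in hormone-depleted medium (charcoal-stripped serum, no phenol red), VM7Luc4E2 cells were seeded, incubated 24 h, then co-treated with compound and 0.1 nM (final) estradiol for 22 h before luminescence detection.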

[6] = qHTS assay to identify small molecule phospholipidosis (PLD) inducers (AID 1259344; active = well fitted curve in the direction sought with a large enough effect; an effect the other way counts as inactive or inconclusive)
Outline: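 Quantitative HTS in HepG2: compound plus LipidTOX Red dye for 24 h, paraformaldehyde fixation with Hoechst 33342, widefield high-content imaging; amiodarone as positive and DMSO as negative control.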

[7] = qHTS assay to identify small molecule HDAC inhibitors (AID 1259364); note: top concentration of the series differs between compounds; nearly all actives have a fitted effect of over 45% in size
Outline: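 Homogeneous cell-based luminescent assay of endogenous class I/II HDAC activity; HCT-116 cells, 2 h compound exposure, 30 min HDAC-Glo development at RT.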

[8] = qHTS assay to identify small molecule HDAC inhibitors - cell viability counter screen (AID 1259365); note: series mostly up to about 92 µM; nearly all actives have a fitted effect of over 50% in size
Outline: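 CellTiter-Glo luminescence (30 min, room temperature) reported viability after a 2 h compound exposure at 37 C. Cells: wild-type HCT-116, 1,500 per well, seeded the night before.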

[9] = qHTS assay to identify small molecule antagonists of the sonic hedgehog signaling (Shh) pathway - cell viability counter screen (AID 1259367); note: nearly all actives have a fitted effect of over 55% in size
Outline: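 Seed 3T3 Gli1-Luc cells at 2,000 per well; incubate 4 hr; add compound in DMSO, then conditioned medium; incubate at 37C with 5% CO2; add CellTiter-Fluor after 23 hr; read fluorescence 1 hr later.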

[10] = qHTS assay to identify small molecule agonists of the sonic hedgehog signaling (Shh) pathway (AID 1259368; calls by dose curve;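 note: NIH/3T3-derived 3T3Gli1-Luc cells carrying a stable Gli1-driven firefly luciferase reporter; series mostly up to about 92 µM; nearly all actives have a fitted effect of over 15% in size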)
Outline: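 Steps: seed 3T3 Gli1-Luc cells, incubate 4 hr at 37 C, pin-transfer compounds in DMSO alongside a positive control, incubate 24 hr, add luciferase detection reagent, wait 30 min at room temperature, read luminescence.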

[11] = qHTS assay to identify small molecule antagonists of the sonic hedgehog signaling (Shh) pathway (AID 1259369; calls by dose curve; note: nearly all actives have a fitted effect of over 45% in size)
Outline: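 Inhibition of Shh signalling is measured as reduced Gli1-response-element firefly luciferase output in an NIH/3T3-derived stable reporter clone stimulated with conditioned medium for 24hr.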

[12] = molecular target: Estrogen receptor beta (Homo sapiens) (UniProt Q92731); experiment: qHTS assay to identify small molecule agonists of the estrogen receptor beta (ER-beta) signaling pathway (AID 1259377; active = well fitted activation curve with a large enough effect in the signal ratio in the repeat runs, not every such curve was filed as active; the % refers to the signal ratio)
Estrogen receptor beta (Homo sapiens), sequence (Q92731 whole entry, looked up): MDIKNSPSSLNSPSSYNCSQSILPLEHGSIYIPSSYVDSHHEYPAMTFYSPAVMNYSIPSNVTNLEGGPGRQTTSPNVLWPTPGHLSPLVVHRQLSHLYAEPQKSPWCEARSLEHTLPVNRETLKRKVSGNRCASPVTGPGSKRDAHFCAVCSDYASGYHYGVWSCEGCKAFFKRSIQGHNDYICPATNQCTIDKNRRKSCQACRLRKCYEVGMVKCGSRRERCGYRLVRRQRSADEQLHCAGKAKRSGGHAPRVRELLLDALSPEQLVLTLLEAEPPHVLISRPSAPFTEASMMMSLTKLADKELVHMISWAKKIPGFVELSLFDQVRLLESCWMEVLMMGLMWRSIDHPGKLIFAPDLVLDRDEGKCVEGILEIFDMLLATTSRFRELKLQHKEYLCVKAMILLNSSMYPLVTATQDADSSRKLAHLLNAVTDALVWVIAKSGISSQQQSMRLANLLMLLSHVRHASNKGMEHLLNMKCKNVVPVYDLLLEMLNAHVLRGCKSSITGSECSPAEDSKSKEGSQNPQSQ
Outline: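 Ratiometric beta-lactamase FRET read-out came after 2 h substrate loading at room temperature. It followed 16 h compound treatment at 37C of GripTite HEK293T cells carrying a UAS-bla reporter, plated in 2% charcoal-stripped FBS medium.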

[13] = molecular target: Estrogen receptor beta (Homo sapiens) (UniProt Q92731); experiment: qHTS assay to identify small molecule antagonists of the estrogen receptor beta (ER-beta) signaling pathway (AID 1259378; active = well fitted inhibition curve with a large enough effect in the signal ratio in the repeat runs, not every such curve was filed as active; the % refers to the signal ratio)
Outline: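 ER-beta-UAS-bla HEK293T cells in 2% charcoal-stripped FBS medium treated with compound plus 1nM final 17-beta-estradiol for 16 hr at 37C. Beta-lactamase reporter read by FRET substrate fluorescence after 2 hours at room temperature.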

[14] = qHTS assay to identify small molecule agonists of the androgen receptor (AR) signaling pathway in the presence of an antagonist - cell viability counter screen (AID 1259379);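 note: MDA-kb2 human breast cancer cells carrying an MMTV luciferase reporter; series mostly up to about 92 µM; nearly all actives have a fitted effect of over 25% in size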
Outline: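 Fluorescence from CellTiter-Fluor, added after 15 hr and read 1 hr later, gave cell viability. Cells were MDA-kb2 exposed to compounds (15 concentrations) in the presence of 3.0uM nilutamide at 37C, 0% CO2.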

[15] = qHTS assay to identify small molecule agonists of the estrogen receptor beta (ER-beta) signaling pathway - cell viability counter screen (AID 1259380); note: nearly all actives have a fitted effect of over 30% in size
Outline: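 Same-well viability counter screen. Cells: ER-beta-UAS-bla HEK293T, plated 6 hr before compound, in 2% charcoal-stripped FBS. Compound exposure 16 hr, 37C; viability by CellTiter-Glo luminescence after 30 min at room temperature.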

[16] = molecular target: Androgen receptor (Homo sapiens) (UniProt P10275); experiment: qHTS assay to identify small molecule agonists of the androgen receptor (AR) signaling pathway in the presence of an antagonist (AID 1259381; calls by dose curve; note: nearly all actives have a fitted effect of over 15% in size)
Outline: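 Cells are MDA-kb2 (human breast carcinoma, MMTV-luc, AR/GR responsive). Nilutamide is present at 3.0uM final throughout; compounds are added at 15 concentrations and incubated 16hr at 37C before ONE-Glo luminescence detection.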

[17] = molecular target: Estrogen receptor (Homo sapiens) (UniProt P03372); experiment: qHTS assay to identify small molecule agonists of the estrogen receptor alpha (ER-alpha) signaling pathway in the presence of an antagonist (AID 1259383; calls by dose curve; note: top concentration of the series differs between compounds; nearly all actives have a fitted effect of over 15% in size)
Outline: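 Cells are hormone-deprived for 5 days (charcoal-stripped FBS, no phenol red), plated for 24hr, spiked with 10.0nM ICI-182,780, then dosed at 15 concentrations. After 22hr at 37C, ONE-Glo luminescence reports ERE-luciferase activity.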

[18] = qHTS assay to identify small molecule agonists of the sonic hedgehog signaling (Shh) pathway - cell viability counter screen (AID 1259366); note: nearly all actives have a fitted effect of over 50% in size
Outline: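 Cytotoxicity counter screen: CellTiter-Fluor reagent added after 23 h compound exposure, then 1 h at 37C and fluorescence read. Cells were 3T3 Gli1-Luc, seeded 2,000 per well and dosed 4 h post-plating.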

[19] = qHTS assay to identify small molecule antagonists of the estrogen receptor beta (ER-beta) signaling pathway - cell viability counter screen (AID 1259382); note: series mostly up to about 92 µM; nearly all actives have a fitted effect of over 55% in size
Outline: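 Following a 6 hr plating period, HEK293T cells carrying a UAS-driven beta-lactamase reporter under ER-beta control received compounds and 1nM E2 (final). After 16 hr at 37C and 2 hr substrate loading, CellTiter-Glo luminescence indicated viability.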

[20] = qHTS assay to identify small molecule agonists or antagonists of the thyroid stimulating hormone receptor (TSHR) signaling pathway - wild type cell line counter screen (AID 1259384; calls by dose curve)
Outline: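 Wild-type Hek293 cells, 800/well, 18 h at 37C, then compound with Ro20-1724 for 30 min RT. cAMP by HTRF (cAMP-d2/anti-cAMP cryptate), 1 h RT, fluorescence read. 15 concentrations, triplicates.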

Measured: Potency

NS(=O)(=O)c1cc2c(cc1Cl)NC(C1CC3C=CC1C3)NS2(=O)=O (stereo not given)
not listed: [18] | [19] | [20]
inactive: all other assays above

ClC(Cl)(Br)Br
not listed: [6] | [7]
inactive: all other assays above

CC(C)(O)C(=O)c1ccccc1
not listed: [6] | [10]
inactive: all other assays above

CC(=O)OCC(CCn1cnc2cnc(N)nc21)COC(C)=O
not listed: [11]
inactive: all other assays above

CS(=O)(=O)O
not listed: [6] | [10]
inactive: all other assays above

FC1(F)C(F)(F)C(F)(F)C2(F)C(F)(F)C(F)(F)C(F)(F)C(F)(F)C2(F)C1(F)F (stereo not given)
not listed: [18]
inactive: all other assays above

C=C(C)CS(=O)(=O)O
not listed: [6] | [12] | [13] | [20]
inactive: all other assays above
